# The list is not random: actives were taken first. Their share in the collection is about 18%.
# CtBP-E1A blk – blocks the CtBP interaction with E1A | activity change, % (concentration not given with the values) | 340,000 compounds, 0.49% hits | AID 651724 | AlphaScreen GST-E1A/His-CtBP binding, 1536-well; active compounds read low; in the data active = activity change below about -65%; inconclusive = mostly about -30% to -63%
#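 In 5 uL wells, 23 nL compound meets equimolar GST-E1A and His-CtBP (5X stock 125 nM each) for 2 h, 37 °C. Beads (5X, 50 ug/mL) then 1 h, 37 °C, dark.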
# TDP1 block – blocks human tyrosyl-DNA phosphodiesterase 1. Q9NUW8. recombinant TDP1, AlphaScreen DNA substrate cleavage. Potency, µM (doses to about 130 µM), inactives show at the top dose activity change, negative = inhibition, actives largely listed as inhibitors. 350,000 compounds, 0.28% hits. AID 485290; note: potency is the fitted concentration of half-maximal effect; nearly all actives have a fitted effect of over 40% in size
# Target sequence (Q9NUW8 whole entry, looked up): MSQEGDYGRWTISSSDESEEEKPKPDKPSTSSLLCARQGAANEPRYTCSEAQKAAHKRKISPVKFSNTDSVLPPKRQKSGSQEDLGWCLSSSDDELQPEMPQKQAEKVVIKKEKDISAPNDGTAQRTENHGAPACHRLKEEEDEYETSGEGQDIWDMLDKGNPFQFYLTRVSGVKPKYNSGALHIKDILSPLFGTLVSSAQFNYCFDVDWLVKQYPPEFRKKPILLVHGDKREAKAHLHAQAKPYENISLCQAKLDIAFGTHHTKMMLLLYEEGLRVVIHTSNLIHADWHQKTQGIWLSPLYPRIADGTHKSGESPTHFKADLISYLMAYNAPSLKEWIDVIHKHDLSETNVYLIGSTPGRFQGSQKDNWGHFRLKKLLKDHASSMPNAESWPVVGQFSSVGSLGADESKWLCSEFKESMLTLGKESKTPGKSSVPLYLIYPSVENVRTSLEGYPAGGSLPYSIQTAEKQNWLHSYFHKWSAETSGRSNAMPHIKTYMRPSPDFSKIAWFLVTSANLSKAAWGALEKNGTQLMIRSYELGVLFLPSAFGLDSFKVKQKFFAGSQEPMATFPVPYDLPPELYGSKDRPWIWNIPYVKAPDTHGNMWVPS
#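 Tdp1 1 nM final; 15 min RT w/ cpd; substrate 15 nM, 5 min; beads 10 ug/ml, 10 min; AlphaScreen read. Neg ctrl: no enzyme.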
# Six1-Eya2 inh – blocks human Six1 binding to Eya2; Q15475+O00167; AlphaScreen GST-Six1/His-Eya2 binding, biochemical; active compounds read low; activity change, % (concentration not given with the values); 360,000 compounds, 0.56% hits; in the data active = activity change below about -65%; inconclusive = mostly about -30% to -63%
#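 AlphaScreen with GST-Six1 and His-Eya2 (5X mix: 250 nM and 500 nM), glutathione donor and nickel acceptor beads; buffer 50 mM Tris pH 8.0, 300 mM NaCl, 1 mM TCEP; 1 h at 37 C in the dark.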
# IL-1B inflam inh – inhibitors of inflammasome signaling (IL-1 beta secretion). THP-1 LPS/ATP IL-1B secretion, AlphaLISA, 16 h; active compounds read low. activity change, % at 57.5 µM. 360,000 compounds, 4.7% hits. AID 743279; in the data active = activity change below about -50%; inconclusive = mostly about -30% to -49%
#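 Secreted IL-1B measured by AlphaLISA bead assay after 16 h compound exposure of THP-1 cells; compounds (final up to 57.5 uM) added 1 h before LPS (250 ng/mL) and ATP (1.25 mM) stimulation; lower signal means less secretion.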
# TDP1 cell CPT – DT40-hTDP1 cell growth loss with CPT; Potency, µM (doses to about 46.2 µM), inactives show at the highest dose activity change, negative = growth inhibition, usual class: inhibitors; AID 686979; chicken DT40 Tdp1-/-;hTDP1 cells + 20 nM CPT, ATP luminescence, 48 h; 420,000 compounds, 12% hits; note: potency is the fitted concentration of half-maximal effect; nearly all actives have a fitted effect of over 55% in size
#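 Cell growth measured by CellTiter-Glo luminescence after a minimum 48 h, 37 C compound exposure with 20 nM CPT in Tdp1-knockout DT40 cells stably expressing hTDP1, seeded 400/well; qHTS titration format.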
# TDP1 cell noCPT – qHTS for Inhibitors of human tyrosyl-DNA phosphodiesterase 1 (TDP1): qHTS in cells in absence of CPT | 420,000 compounds, 15% hits | Potency, µM (top dose mostly 46.2 µM), for inactives: at the highest dose activity change, negative = growth inhibition, hits mostly inhibitors | DT40 Tdp1-/- hTDP1 cells, no CPT, ATP luminescence, 48 h; note: potency is the fitted concentration of half-maximal effect; nearly all actives have a fitted effect of over 55% in size
#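 Readout: luminescence from CellTiter-Glo after 30 min in the dark at RT. Cells: DT40 Tdp1-/- with stable hTDP1, 400/well. Exposure: compounds alone, ≥48 hr, 37 °C.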
# An asterisk follows results filed as active; ? = inconclusive; nt = no result given; [ ] = another dose, or the depositor's remark. Unless noted, calls come from the whole dose curve; as a rule, active = well fitted curve in the direction sought with a large enough effect; inconclusive = small, poorly fitted or top-dose-only effect, or another doubt; inactive = no such curve, though single readings can be large; an effect the other way counts as inactive or inconclusive. % is set by controls: 0 for no effect and ±100 for the full control effect.
SMILES,CtBP-E1A blk,TDP1 block,Six1-Eya2 inh,IL-1B inflam inh,TDP1 cell CPT,TDP1 cell noCPT
CC12CCC(C/C1=N\N=C1\NC(=O)/C(=C\c3ccc(Cl)cc3)S1)C2(C)C (stereo unspecified),6.4,3.2%,-3.3,-57.4*,?,?
COc1cccc(-c2cncnc2NC2CCNCC2)c1,nt,nt,nt,nt,2.9%,-4.4%
CCOC(=O)N1CCN(Cc2nc3ccc([N+](=O)[O-])cc3c(=O)n2-c2ccccc2F)CC1,nt,nt,-7.5,31.3,?,23.1µM*
CCOC(=O)C1=C(c2ccccc2)NC(=O)NC1c1cc(Cl)c(O)c(OC)c1 (stereo unspecified),-0.5,6.1%,-1.9,-1.6,-21.6%,?
COc1ccc(-c2cn3nc(N4CCCC(C(=O)Nc5ccc(C)c(C)c5)C4)sc3n2)cc1 (stereo unspecified),nt,5.0%,nt,nt,?,11.6µM*
O=C(Nc1ccon1)c1cc2ccccc2oc1=O,-5.1,2.3%,-4.7,0.0,-29.0%,-8.8%
CCOC(=O)N1CCN(CCC(=O)Nc2cc(OC)cc(OC)c2)CC1,-1.6,4.2%[56.1 µM],4.3,-1.9,6.8%,-3.1%
Cc1ccc(C(C(=O)NCC2CCCO2)N(Cc2ccccc2)C(=O)c2ccc(-c3ccccc3)[nH]2)o1 (stereo unspecified),?,10.8%,0.0,-78.6*,?,?
COc1cccc(NC(=O)COc2c(F)c(F)c(C(F)(F)F)c(F)c2F)c1,24.9,5.5%,13.4,-0.8,-1.1%,-9.0%
c1ccc(COc2ccc(CNCc3cccnc3)cc2)cc1,-17.4,2.7%,7.6,-63.1*,-16.6%,?
C(=N\Nc1nc(-c2cccnc2)nc2ccccc12)/c1ccccc1,-17.1,nt,-19.2,nt,?,16.4µM*
CC(Sc1nnc(-c2ccncc2)n1-c1ccc(F)cc1)C(=O)NC1CC1 (stereo unspecified),5.9,3.2%,2.8,31.2,-3.2%,8.3%
c1ccc(COc2ccc(CNCc3cccs3)cc2)cc1,38.2,-2.1%,38.5,-7.9,?,13µM*
COc1cc(/C=N/NC(=O)c2ccoc2C)cc(OC)c1O,-5.9,2.7%,-9.1,-12.8,-0.5%,9.0%
COc1ccc(S(=O)(=O)Nc2cccc(-c3ccc(N4CCCC4)nn3)c2)cc1OC,nt,7.7%,nt,nt,-28.2%,-26.4%
O=S(=O)(c1ccc2ccccc2c1)N1CCc2ccccc21,nt,nt,2.2,12.3,?,?
O=C(Nc1ccc(F)c(Cl)c1)c1cc(S(=O)(=O)NCc2ccc3c(c2)OCO3)ccc1F,nt,0.0%,nt,nt,?,?
CC(C)Cn1cc(NC(=O)N2CCN(c3cccc(C(F)(F)F)c3)CC2)c2ccccc2c1=O,nt,3.2%,nt,nt,14.6µM*,16.4µM*
Cn1nnnc1NCc1ccccc1F,nt,nt,0.2,10.8,7.1%,1.2%
COc1ccc(OC)c(C(O)c2nc3ccccc3n2C(C)C)c1 (stereo unspecified),-6.5,8.7%,6.1,9.2,-4.0%,-15.8%
Cc1cccnc1Nc1ncnc(N)c1[N+](=O)[O-],-2.2,3.6%,0.8,1.1,3.4%,-4.5%
CCN1CCc2c(sc(NC(=O)c3ccc(S(=O)(=O)N(CC)c4ccccc4)cc3)c2C(N)=O)C1,-0.5,5.0%,-16.3,-95.8*,?,14.6µM*
Cc1ccccc1Cn1ccn(-c2ccc(F)c(F)c2)c(=O)c1=O,nt,-3.9%,nt,nt,25.7%,1.8%
CCCn1c(C(C)Nc2nc(-c3cc(Cl)c(N)c(Cl)c3)cs2)nc2cc(Cl)c(N3CCCCC3)cc21 (stereo unspecified),0.8,nt,-7.1,7.4,18.4µM*,?
Cc1ncsc1CCOC(=O)c1ccc(N2CCOCC2)c([N+](=O)[O-])c1,2.8,5.0%,0.7,22.9,-7.1%,16.7%
SMILES,CtBP-E1A blk,TDP1 block,Six1-Eya2 inh,IL-1B inflam inh,TDP1 cell CPT,TDP1 cell noCPT
COc1ccc(NC(=O)CCn2c(=O)c3cccn3c3ccccc32)c(OC)c1,-23.0,6.5%,-12.1,0.0,16.4µM*,20.6µM*
C/C(=C\C(=O)OCCCCCCCCC(=O)O)C[C@@H]1OC[C@H](C[C@@H]2O[C@H]2[C@@H](C)[C@H](C)O)[C@@H](O)[C@H]1O,5.4,nt,1.5,4.8,1.03µM*,1.46µM*
O=S(=O)(c1ccc(F)cc1)n1cnc2ccccc21,-5.0,nt,7.3,-3.1,24.1%,-20.0%
COc1ccc(N(C)S(=O)(=O)c2cccc(C(=O)Nc3ccc(-n4cnnn4)cc3)c2)cc1,-5.8,7.4%,-6.5,-4.0,18.4µM*,18.4µM*
Cc1ccc2cc(CN(Cc3ccco3)C(=O)c3cccs3)c(=O)[nH]c2c1,3.2,4.5%,-8.7,30.1,2.91µM*,3.66µM*
CC1CCC(C(C)C)C(OCC(O)CN2CCN(Cc3ccccc3)CC2)C1 (stereo unspecified),-12.4,2.1%,-3.2,?,13µM*,14.6µM*
O=C(NNC(=O)c1ccncc1)Nc1cccc([N+](=O)[O-])c1,nt,0.0%,-4.3,24.8,8.1%,-0.3%
Cc1c(NC(=O)c2ccccc2)cc(C(C)C)c(O)c1S(=O)(=O)c1ccc(Cl)cc1,nt,-2.3%,nt,nt,20.6µM*,?
Cc1sc(NC(=O)c2ccc(=O)n(C)n2)nc1-c1ccccc1,6.4,6.3%,-7.0,?,?,?
O=C1NC[C@@H](c2ccccc2)OC(=O)[C@@H](Cc2ccc(F)cc2)CC/C=C/C[C@H]1CC(=O)N(CCO)Cc1ccccc1,0.0,0.8%,16.4,?,13µM*,18.4µM*
CN(C)c1nc(N)nc(CSc2nc3cc(Cl)ccc3o2)n1,-3.5,4.1%,-2.3,50.0,-19.1%,2.3%
Cc1nc(NC(=O)c2ccccc2)sc1-c1csc(Nc2ccc(Cl)cc2Cl)n1,nt,10.7%,nt,nt,nt,nt
O=C(Nc1nnc(-c2ccc(Cl)cc2)o1)C1=COCCO1,-14.7,11.3%,5.7,0.0,-3.3%,-25.0%
CCO[C@@H]1OC(C(=O)N2CCN(Cc3ccc4c(c3)OCO4)CC2)=C[C@H](c2csc3ccccc23)[C@H]1CCCO,-17.0,6.4%,-24.3,?,-88.6%,23.1µM*
Fc1cccc(Cc2noc(CN3CCCCC3CCc3ccccn3)n2)c1 (stereo unspecified),0.0,0.0%,5.6,-79.3*,8.1%,?
COc1ccccc1NC1=C(Cl)C(=O)N(C2CCCCC2)C1=O,21.4,7.3%,-24.7,-11.6,18.4µM*,25.9µM*
COc1cc(/C(C)=C/c2ccccc2)c2c(c1)oc1ccccc12,nt,nt,nt,nt,?,14.1µM*
Cc1ccc(C(=O)N(CC(=O)NC2CCCC2)c2cccc(F)c2)s1,-12.5,13.1%[0.0935 µM],-0.3,-80.4*,2.7%,-20.9%
CN1C[C@@H]2C(c3ccccc3)C3(c4ccc(C#N)cc4)CC2(C3)[C@H]1c1ccccc1 (stereo partly specified),-12.3,6.3%,-15.0,7.4,?,?
